For 69 compounds, manual score results are on record in PubChem BioAssay AID623868 (Vanderbilt High Throughput Screening Facility, 2012).

In all, about 2,100 compounds went through this assay and about 760 (36%) were called active.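 How the source made its calls: active means thallium-flux fluorescence traces judged by eye to show enhanced or reduced glutamate response, manual score 1 or -1, so both directions (some results past the limit were not filed as active); inactive means the rest, including fluorescent or raised-baseline compounds.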 Only a sample is shown.

A short description of the experiment: thallium influx changes without GIRK channels – cell-based, HEK-293 rmGlu8, no GIRK, thallium flux, counter-screen for GIRK activator project, confirmation (AID 623868).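 Further: extra codes mark interference with 3 for fluorescent and 4 for baseline rise.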 Conditions: thallium flux fluorescence, at 10 µM, actives lie on both sides, codes: 1 enhancer, -1 blocker, 0 none, thallium stimulus containing EC20 glutamate. On the technique in general: Counterscreens check selectivity or assay interference.
In the case of `CC(C)C(=O)Nc1ccccc1N1CCN(C(=O)c2ccccc2)CC1`, the manual score was -1 (active).
Next, `CCSc1nnc(NC(=O)CC)s1`: 0 (inactive); `Cc1occc1C(=O)Nc1cccc(C(F)(F)F)c1`: 0 (inactive); `O=C(NCc1cccs1)c1cccnc1C(=O)O`: 0 (inactive).
As for `CCOc1cc2[nH]c(=S)n(C(C)C)c(=O)c2cc1OCC`, the manual score is 1 (active).
As for `COC(=O)CSc1nnc(SCc2ccc(OC)cc2)s1`, the figure is -0.5 (inactive).
As for `COc1ccc(N(CC(=O)NC2CCCC2)C(=O)Cn2nnc(-c3ccc(C)cc3)n2)cc1`, the manual score is 0 (inactive).
As to `Cc1cc2c(cc1C)NC(c1c(C)n(C)n(-c3ccccc3)c1=O)C1=C(CC(C)(C)CC1=O)N2` (centres undefined), the manual score was 3 (inactive).
Regarding `Cc1sccc1C1C(C#N)=C(N)SC(N)=C1C#N`, the manual score was -1 (active).
`COc1ccc(C(=O)NC(=S)N2CCC(C)CC2)cc1`: the manual score is 1 (active).
Consider `c1cc2c(cc1C1=Nn3c(nnc3C3CCCCC3)SC1)OCO2`, for which the manual score is -1 (active).
With `COc1ccccc1Nc1ccc(Nc2ccccc2OC)nn1`, the manual score was 0 (inactive).
Regarding `CCOC(=O)c1ccccc1NC(=O)CSc1nnc(COc2ccccc2)n1CC`, the manual score was 0 (inactive).
`O=C(NC(=S)Nc1nc2c(ccc3ccccc32)s1)c1cccs1`: the manual score was 1 (active).
Turning to `Cc1cccc(-c2nc(CN3CCCC(C(=O)NC4CCCCC4)C3)c(C)o2)c1` (centres undefined), the manual score is 0 (inactive).
As to `CN1C(=O)C2(C(C#N)=C(N)N(c3cc(Cl)cc(Cl)c3)C3=C2C(=O)CCC3)c2ccccc21` (centres undefined), the manual score is -1 (active).
As for `Cn1c(NCc2cccc(Br)c2)nc2ccccc21`, the manual score was 0 (inactive).
Regarding `Cc1cccc(NC(=S)NNC(=O)c2csc3c2CCC(C)C3)c1` (centres undefined), the manual score was 1 (active).
For the compound `CCCCCCc1cc2cc(-c3nnc(-c4cc(OC)c(OC)c(OC)c4)o3)c(=O)oc2cc1O`, the manual score was 3 (inactive).
Regarding `Cc1ccc(C2CC2C(=O)NNC(=S)Nc2cccc(C)c2)cc1` (centres undefined), the manual score is 1 (active).
As for `CN(C)S(=O)(=O)c1cccc(NC(=S)Nc2cc(Cl)cc(Cl)c2)c1`, the manual score is 0 (inactive).
`COc1cc(Cl)cc2c1Sc1ccccc1/C2=C/CCN(C)C`: the manual score was 0 (inactive).
On to `Cc1ccc(OCC(O)Cn2c(=N)n(CCN3CCCCC3)c3ccccc32)cc1` (centres undefined), for which the manual score was 0 (inactive).
Next, `Oc1ccc2ccc3cccc[n+]3c2c1`: 3 (inactive); `CCc1ccc(/C=C/C(=O)c2cc(Br)ccc(=O)c2O)cc1`: 1 (active).
Consider `S=C(NN=C1CCCCCC1)Nc1ccc(Cl)cc1`, for which the manual score was 1 (active).
`Fc1cccc2sc(Nc3nc4ccccc4s3)nc12`: the manual score was 0 (inactive).
Regarding `CC(C)CN1C(=O)/C(=C/c2cccs2)NC1=S`, the manual score is 1 (active).
Consider `O=C(CCSCc1cccc(Cl)c1)NCCc1ccc(Cl)cc1`, for which the manual score was 0 (inactive).
Take `O=C(CCCCn1c(=O)c2ccccc2n(CC(=O)NC2CCCC2)c1=O)NCc1ccco1`: the manual score was 0 (inactive).
For `O=C(CSc1nnc2ccccn12)Nc1nsc(-c2ccccc2)n1`, the manual score is 0 (inactive).
Regarding `CCN1CCN(c2ccc(NC(=O)CCc3c(C)nc4c(-c5ccccc5)c(C)nn4c3C)cc2)CC1`, the manual score is 0 (inactive).
Regarding `CCCCCCCCCn1c2c(c(=N)c3c1CCC3)CCC2`, the manual score is 0 (inactive).
As for `SC(COCc1ccccc1)CN1CCN(Cc2ccc3c(c2)OCO3)CC1` (centres undefined), the figure is 0 (inactive); as for `Cc1ccc(NC(=O)Cn2cccc2)cc1Cl`, 0 (inactive).
Regarding `COC(=O)COc1ccc(S(=O)(=O)Nc2ccccc2C(=O)OC)cc1`, the manual score was -0.5 (inactive).
Consider `O=C(Nc1ccccc1N1CCCCC1)c1ccccc1F`, for which the manual score is 0 (inactive).
With `O=C(N/C(=N\O)c1ccccc1)Nc1ccc(Cl)cc1`, the manual score was 0 (inactive).
Next, `CCc1cc2c(=O)n(CC)c(SC(C)C(=O)Nc3c(C)n(C)n(-c4ccccc4)c3=O)nc2s1` (centres undefined): -1 (active); `COc1ccc(C(=O)NC(=S)N(Cc2ccccc2)Cc2ccccc2)cc1`: 1 (active); `Cc1ccccc1Cn1c(=N)n(CC(=O)c2ccco2)c2ccccc21`: 0 (inactive).
On to `C=CCNC(=S)Nc1nc2c(cc1C(=O)OCC)CCCC2`, for which the manual score was 1 (active).
Consider `Nc1c(-c2ccccc2)cnn1-c1ccc(C(=O)O)cc1`, for which the manual score was 0 (inactive).
Next, `CC/C(=N\NC(=S)Nc1ccc(OC)cc1)c1ccc(OC(F)F)cc1`: 1 (active); `CCSc1nnc(NC(=O)NC(CC)(C(F)(F)F)C(F)(F)F)s1`: 0 (inactive).
For the compound `Clc1ccc2[nH]c3c(NCC4CCCO4)ncnc3c2c1` (centres undefined), the manual score was 0 (inactive).
Next, `CCNC(=S)N/N=C(\C)c1ccc(Cl)s1`: 1 (active); `COc1ccc(OC)c(NC(=O)C2CC(=O)N(c3ccc(Br)cc3)C2)c1` (centres undefined): 0 (inactive); `O=C(COc1ccc(Cl)cc1Cl)Nc1noc2ccccc12`: 0 (inactive).
Next, `C=CCn1c(N)c(C(=O)OC(C)(C)C)c2nc3ccccc3nc21`: -1 (active); `Cc1c(C(=O)N2CCc3ccccc32)oc2c1C(=O)CC(C)(C)C2`: 0 (inactive); `Oc1c(Cl)cc(Cl)c2c1NCCC2`: 0 (inactive).
Next, `S=c1[nH]nc(-c2ccco2)n1/N=C/c1ccc(Br)s1`: 1 (active); `CCNC(=O)NC(=O)COC(=O)CCCSc1nc2ccccc2[nH]1`: 0 (inactive).
As to `Cc1ccc(-c2nnn(CC(=O)N3CCCCC3)n2)c(-n2cnnn2)c1`, the manual score was 0 (inactive).
Turning to `CCCCC(=O)Nc1ncc2c(n1)CC(C)(C)CC2=O`, the manual score was 0 (inactive).
Consider `S=c1[nH]nc(-c2ccccn2)n1/N=C/c1ccc(Br)s1`, for which the manual score was 1 (active).
As for `Cc1cccc(NC(=S)NC(=O)c2ccco2)n1`, the manual score is 1 (active).
As for `CCOC(=O)C1=NN(C(=O)c2ccc(C)cc2)C(O)(c2ccc(Cl)cc2)C1` (centres undefined), the manual score is 1 (active).
For `Cc1cccc(NC(=O)CN(c2ccc(C(C)C)cc2)S(=O)(=O)c2c(C)nn(C)c2C)n1`, the manual score was 0 (inactive).
Next, `COc1ccc(NC(=O)C(=O)NNC(=O)c2cccs2)c(OC)c1`: 1 (active).
As for `Clc1ccccc1-c1nnc2sc(CCc3ccccc3)nn12`, the figure is 0 (inactive).
As for `Cc1ccc(C(=O)NC(=S)Nc2ccccc2C(F)(F)F)cc1`, the manual score is 1 (active).
As for `CC(=O)c1cccc(NC(=O)CCOc2ccccc2)c1`, the manual score was 0 (inactive).
Next, `S=C(N/N=C/c1ccccc1Cl)Nc1ccccc1`: 0 (inactive); `COC(=O)c1ccccc1NC(=S)NC(=O)COc1ccc(C)cc1`: 0 (inactive).
In the case of `COC(=O)Cn1c(CN2CCc3ccccc3C2)nc2c1c(=O)n(C)c(=O)n2C`, the manual score was 0 (inactive).
Turning to `CCOC(=O)Cc1csc(NC(=S)NC(=O)c2ccc(C)cc2)n1`, the manual score is 1 (active).
Turning to `O=C(NC(=S)Nc1ccc(N2CCOCC2)cc1)c1ccco1`, the manual score is 1 (active).
